Among the data in PubChem BioAssay are composite z-score values, retold here.

The nature of this experiment: binders of probe aHhip on microarray, primary screen, stem cell growth factor project, biochemical, small-molecule microarray, fluorescence 635/667 (AID 1087).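 Further: score merges spot fluorescence at 667nm with spot signal to noise ratio.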 The following applies: higher = more signal.
With `CCOC(=O)C[C@H]1[C@H](OC(=O)c2cc3ccccc3oc2=O)[C@@H](NC(=O)C2CCCCC2)c2cc(OCCCO)ccc2N1C(=O)c1ccc2ccccc2n1`, the composite z-score is -0.0645. `COc1cccc([C@@H]2[C@@H](C)CC[C@H]3C(=O)N(C)[C@@H](C(C)C)C(=O)N23)c1` displayed a composite z-score of 0.154. For the compound `COCC(=C=CC[C@H](O)c1ccc(OCCO)cc1)C[C@H](O)c1ccccn1`, the composite z-score is -0.134.

With `C=C(CCCC)C(=O)CC[C@@H](OC(=O)c1cccnc1)c1cccc(OCCO)c1`, the composite z-score is -0.0645. `CC(C)NC(=O)[C@@]1(Cc2ccccc2I)c2ccccc2C(=O)N(C2CCCCC2)[C@H]1c1ccc(CO)cc1` showed a composite z-score of 0.0505. In the case of `NC(=O)[C@H]1[C@@H]2C(=O)O[C@@H](c3ccccc3)[C@@H](c3ccccc3)N2[C@@H](c2ccc(O)cc2)[C@]12C(=O)Nc1ccc(C#CCCO)cc12`, the composite z-score was -0.251. On to `C=CCNC(=O)[C@@H]1[C@H]2C(=O)O[C@H](c3ccccc3)[C@H](c3ccccc3)N2[C@H](c2ccc(OCCO)cc2)[C@@]12C(=O)N(C(=O)OCCOC)c1ccc(C#CC3(O)CCCCCC3)cc12`, for which the composite z-score was -0.322.

As for `CSCC[C@@H]1NC(=O)CC=C[C@@H](C)COC(=O)[C@H](CCSC)NC(=O)CC=C[C@@H](C)COC1=O`, the composite z-score was 0.0578.

Consider `COC(=O)[C@@]1(Cc2ccc(OC)cc2)[C@H]2c3cc(C(=O)N(C)C)n(CCc4ccc(OC)c(Br)c4)c3C[C@H]2CN1C(=O)c1ccccc1`, for which the composite z-score was -0.0489. The result for `C#C[C@H](O[Si](C#Cc1ccccc1)(C(C)C)C(C)C)c1ccccc1` reads -0.233. `COCCCNC(=O)[C@@H]1c2ccccc2C(=O)N(CC23CC4CC(CC(C4)C2)C3)[C@H]1c1ccc(CO)cc1` came in with a composite z-score of 0.0053.
